Screens as filed in PubChem BioAssay.
Bead autofluor – compound fluorescence in toxin protease inhibitor counterscreen | compound autofluorescence counterscreen, microsphere flow cytometry; stronger effect = higher value | fluorescence intensity (no concentration beside the values) | 3.1% of 360,000 active; in the data active means fluorescence intensity above about 16000; inconclusive means no clear call, values can overlap the other calls
BoNT-A LC inh2 – inhibitors of Botulinum neurotoxin A light chain protease; multiplex microsphere protease substrate cleavage, flow cytometry; inhibition, % at 10 µM; 0.17% of 360,000 active; AID 588499; further: plate controls were buffer without enzyme for full effect and enzyme alone for no effect
PriA SSB inh – blocks PriA binding to SSB C-terminal tail | AlphaScreen SSBct-PriA binding, biotinylated peptide | 0.6% of 430,000 active | inhibition, % at 33 µM | AID 1272365; in the data active means inhibition mostly above about 37%, no sharp cut-off; inactive means mostly below about 20%;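 further: plate controls were negative control peptide for no effect and reference peptide for full effect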
Anthrax LF prot – blocks Bacillus anthracis lethal factor protease. 0.12% of 360,000 active. multiplex microsphere protease cleavage assay, LF. P15917. inhibition, % at 10 µM; further: plate controls were buffer without enzyme for full effect and enzyme alone for no effect
Target sequence (P15917 whole entry, looked up): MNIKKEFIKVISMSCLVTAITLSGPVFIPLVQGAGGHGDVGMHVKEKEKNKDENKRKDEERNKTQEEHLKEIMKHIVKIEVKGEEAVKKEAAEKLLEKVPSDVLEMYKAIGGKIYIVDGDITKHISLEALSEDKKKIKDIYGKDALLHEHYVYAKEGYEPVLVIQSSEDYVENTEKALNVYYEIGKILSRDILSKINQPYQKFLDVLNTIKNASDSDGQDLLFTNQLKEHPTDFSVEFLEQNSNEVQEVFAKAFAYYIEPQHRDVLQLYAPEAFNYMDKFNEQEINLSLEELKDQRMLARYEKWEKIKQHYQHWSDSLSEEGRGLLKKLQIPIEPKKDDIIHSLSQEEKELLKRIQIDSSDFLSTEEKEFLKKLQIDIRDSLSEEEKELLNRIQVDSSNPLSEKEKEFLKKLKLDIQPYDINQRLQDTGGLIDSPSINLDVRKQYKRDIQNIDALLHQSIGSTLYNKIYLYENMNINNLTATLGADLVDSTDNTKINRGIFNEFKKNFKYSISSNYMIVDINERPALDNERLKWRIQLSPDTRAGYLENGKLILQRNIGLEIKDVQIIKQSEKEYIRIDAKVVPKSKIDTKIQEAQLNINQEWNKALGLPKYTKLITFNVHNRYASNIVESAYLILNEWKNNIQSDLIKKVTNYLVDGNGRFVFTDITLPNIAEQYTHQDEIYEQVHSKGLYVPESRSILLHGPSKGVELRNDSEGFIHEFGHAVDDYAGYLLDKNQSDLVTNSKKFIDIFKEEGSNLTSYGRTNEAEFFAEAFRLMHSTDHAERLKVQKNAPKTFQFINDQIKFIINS
BoNT-F LC inh – inhibitors of Botulinum neurotoxin F light chain protease; Multiplex microsphere protease cleavage assay, flow cytometry; AID 588497; inhibition, % at 10 µM; 0.22% of 360,000 active; in the data active means inhibition above about 35%, passing the limit was not always enough; inconclusive means no clear call, values can overlap the other calls; further: plate controls were buffer without enzyme for full effect and enzyme alone for no effect
* = called active by the depositor; ? = inconclusive; . = no result shown; ! = a repeat was not active. Only some compounds are listed: those with a hit (about 3.1% of all), similar ones and a draw of the others. Unless noted, no stated cut-off is given here; in the data, active means inhibition above about 30%; inconclusive means no clear call, values can overlap the other calls; inactive means below that.

SMILES	Bead autofluor	BoNT-A LC inh2	PriA SSB inh	Anthrax LF prot	BoNT-F LC inh
C=CCN(c1ccccc1)S(=O)(=O)c1cccc(C(=O)Nc2ccc(N3CCOCC3)cc2)c1	5164	1	43*	4	-7
CCCN1CCCc2cc(CCNC(=O)CC(C)C)ccc21	.	.	55	.	.
CO[C@@H](CNC(=O)COc1ccccc1F)c1ccco1	.	.	-9	.	.
Cc1cc(NS(=O)(=O)c2ccc(NC(=O)Nc3cccc(Cl)c3)cc2)no1	9992	0	-6	-8	-1
COc1cc(Cl)c(C)cc1NC(=O)Oc1ccccc1	.	.	-14	.	.
CS(=O)(=O)c1ccc(C(=O)Nc2nc(-c3ccccn3)cs2)cc1	.	.	75*	.	.
CC(C)(C)C(=O)CN1C(=O)C2(OCCO2)c2ccccc21	3659	1	-6	4	10
CCn1c(SCC(=O)NCCc2ccccc2)nc2sc3c(c2c1=O)CCC3	.	.	-5	.	.
O=C1C(Cc2ccc(Br)cc2)SC(=Nc2ccccc2)N1c1ccccc1 (stereo unspecified)	2035	2	-5	-2	36*
CCc1nnc(NC(=O)c2ccc3c(c2)C(=O)N(CC)C3=O)s1	23383*	-1	-3	-3	-1
CCCOc1cccc(C(=O)N(Cc2ccc(OC)c(OC)c2)C2CCS(=O)(=O)C2)c1 (stereo unspecified)	23243*	-1	-6	-2	-3
COc1ccccc1N1CCN(C(=O)C(C)N(c2ccccc2)S(C)(=O)=O)CC1 (stereo unspecified)	21669*	?	9	-1	-6
CCOC(=O)N1CCN(C(=O)CN(Cc2ccc(Cl)cc2)S(=O)(=O)c2ccc(C)cc2)CC1	24719*	-4	-11	-2	-6
CC(C)CNC(=O)C(=O)NNC(=O)C1CCCCC1	21511*	-5	0	0	-3
Cc1cc(C(=O)N2CCC(C)CC2)on1	4430	1	-4	3	-1
COc1ccccc1CN(Cc1cc2cc3c(cc2[nH]c1=O)OCCO3)Cc1nnnn1Cc1ccco1	23267*	0	-3	-4	-5
Cc1cc(NS(=O)(=O)c2ccc(NC(=O)CCN3C(=O)c4ccccc4C3=O)cc2)nc(C)n1	.	.	-13	.	.
COc1ccc2[nH]c(=O)c(CN(CCO)C(=O)c3cccs3)cc2c1	22556*	1	-8	0	2
COc1ccc2cc(CN(Cc3cccs3)Cc3nnnn3Cc3ccccc3)c(=O)[nH]c2c1	24337*	-1	-8	-2	-3
CS(=O)(=O)N1CCc2nc(NC(=O)c3nc4ccccc4s3)sc2C1	.	.	-17	.	.
O=C1CNC(=O)N1C1CCNCC1	.	.	4	.	.
O=C(c1sc2ccccc2c1Cl)N(Cc1ccccc1Cl)C1CCS(=O)(=O)C1 (stereo unspecified)	22430*	0	11	0	2
O=c1ccc(-c2ccco2)nn1Cc1c(F)cccc1Cl	.	.	-6	.	.
CCOc1ccccc1-n1c(COc2ccc(C)cc2)nnc1SCC(N)=O	22748*	1	-3	-2	0
CCCCCCSC1=C(C#N)C2(CCC(C)CC2)[C@H](C#N)C(=O)N1 (stereo partly specified)	.	.	-12	.	.
SMILES	Bead autofluor	BoNT-A LC inh2	PriA SSB inh	Anthrax LF prot	BoNT-F LC inh
O=C(Nc1cnn(CC2COc3ccccc3O2)c1)Nc1ccccc1Cl (stereo unspecified)	.	.	-32	.	.
COc1ccc(CCC(=O)NCCn2ccnc2-c2ncccn2)cc1	.	.	96*	.	.
COc1ccc(OCc2ccc(C(=O)NN)cc2)cc1	19696*	0	-8	-1	-3
CC1(C)Cc2c(sc3nc(-c4cccs4)n(N)c(=O)c23)CO1	21380*	?	-26	0	6
CCOC(=O)NCC1CCN(C(=O)c2cccnc2SC)CC1	.	.	-10	.	.
CN(CCO)C(=O)CCC(=O)Nc1ccc(S(N)(=O)=O)cc1	17212*	-3	3	-6	-5
O=C(Oc1ccccc1)N1CCN(c2ccccc2F)CC1	3580	-2	-22	-1	38*
Cc1ccc(O)c(C(=O)c2coc(=N)c(C(=O)NC(C)C)c2)c1	20781*	?	-2	-4	0
COc1ccccc1-c1nnc(SCC(O)=C(C#N)c2nc3ccccc3[nH]2)n1C1CCCCC1	.	.	5	.	.
O=C(Nc1ccc(-c2ccc3nnc(-c4ccncc4)n3n2)cc1)c1ccccc1Cl	.	.	-14	.	.
Cc1ccc(C(=O)Nc2nnc(CC(=O)NN=Cc3ccc(O)c(O)c3)s2)cc1	.	.	-14	.	.
CCC(CC)c1nnc(NC(=O)Oc2ccccc2)s1	5722	4	-28	7	42*
O=C(O)C1C2CCCCC2=C2CCCCC2C1C(=O)O (stereo unspecified)	18813*	?	-14	0	3
CN(C)CCOCCP(=O)(c1ccccc1)c1ccccc1	23350*	1	-1	2	4
COc1ccc(-c2ccc(=O)n(Cc3nc(-c4ccc(Cl)cc4)no3)n2)cc1	.	.	-23	.	.
OCc1ccc(O)c2ncccc12	2892	-1	80*	-7	-5
O=C(Nc1ccccc1N1CCCCC1)c1ccc(N2C(=O)c3ccccc3C2=O)cc1	16910*	0	-14	-2	-1
CC1CCCN(c2c([N+](=O)[O-])c(=O)oc3ccccc23)C1 (stereo unspecified)	23803*	?	-8	-2	1
O=c1c2oc3ccccc3c2ncn1Cc1ccccc1Cl	10056	0	1	-7	-1
O=C(NCc1ccc(F)cc1)c1cccc2c1C(=O)c1ccc(N3CCOCC3)cc1S2(=O)=O	2751	3	18	4	2
O=C(NN=Cc1c[nH]c2ccccc12)c1cc(Cl)ccc1O	.	.	-2	.	.
COc1ccccc1-c1ccc(SCc2cccc(Cl)c2)nn1	.	.	-3	.	.
CC1=CC(C)(C)N=C(NC#N)N1	19967*	1	-11	-1	2
COc1ccc(-n2c(O)c(C(C)=NCCN3CCNCC3)c(=O)[nH]c2=O)cc1	22171*	3	-2	1	6
CCOC(=O)C1=C(C)NC(SCC(N)=O)=C(C#N)C1c1cccs1 (stereo unspecified)	3001	0	-17	1	-1
SMILES	Bead autofluor	BoNT-A LC inh2	PriA SSB inh	Anthrax LF prot	BoNT-F LC inh
Cc1c(C(=O)Nc2nc3c(s2)COCC3)cnn1-c1ccccc1	.	.	-4	.	.
CC(=O)N(Cc1cccnc1)Cc1cc2ccccc2[nH]c1=O	23316*	0	-8	-1	-2
O=C(NCCc1ccccc1)C(=O)NCc1ccccc1Cl	.	.	-16	.	.
O=C(NC(=S)NCCN1CCOCC1)c1ccccc1	2010	0	-2	-2	-1
COc1ccc(-c2cc(CNC(=O)C3(c4ccc(Cl)cc4)CCCC3)no2)cc1OC	.	.	-8	.	.
CSc1ccccc1NC(=O)c1ccccc1N(C)S(C)(=O)=O	22950*	-2	-4	-5	-5
Cc1noc(C2CN(C(=O)COc3ccccc3C)C2)n1	.	.	-6	.	.
COC(=O)c1cc(C(=O)Nc2ccc(C)cn2)cc([N+](=O)[O-])c1	22666*	?	4	2	-2
O=C(NN=Cc1cccc(O)c1)NN=Cc1cccc(O)c1	.	.	27	.	.
